# From PubChem BioAssay (NCATS)
# Records with an inconclusive call do not appear. Entries that show only a call come without a potency. The source made the active and inactive calls. Unless noted, calls follow the shape of the dose curve; as a rule, active = well fitted curve in the direction sought with a large enough effect; inconclusive = small, poorly fitted or top-dose-only effect, or another doubt; inactive = no such curve, though single readings can be large; an effect the other way counts as inactive or inconclusive.
# What was measured:
# [1] = S16 Schwann cell viability assay (CellTiter-Glo assay) (AID 624031); also: nearly all actives have a fitted effect of over 70% in size
# Outline: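 Luminescent ATP read-out (CellTiter-Glo) after 24 h compound exposure of native S16 rat Schwann cells at 37 °C. Signals were normalized between cell-free wells and DMSO-treated cells, set as 0% activity.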
# [2] = S16 Schwann cell PMP22 intronic element firefly luciferase assay (AID 624032); also: nearly all actives have a fitted effect of over 30% in size
# Outline: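 Luciferase reporter of PMP22 intronic-element expression in stably transfected S16 rat Schwann cells, read by ONE-Glo luminescence after 24 h compound exposure at 37 C. Activity scaled between DMSO (0%) and positive-control PTC124; concentration-effect curves quality-classified.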
# [3] = S16 Schwann cell PMP22 intronic element beta-lactamase assay (AID 624044; calls by dose curve; also: nearly all actives have a fitted effect of over 15% in size)
# Outline: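 Beta-lactamase reporter under a PMP22 intronic regulatory element in stable S16 rat Schwann cells; 24 h compound exposure. 460 nm blue signal normalized between DMSO (0%) and potassium clavulanate, with 535 nm FRET tracking viability; curves classed by r2 and response.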
# Potency is read from the fitted curve at half-maximal effect.
Structure (SMILES),Potency [1],Potency [2],Potency [3]
NS(=O)(=O)c1ccc(Cl)c(S(N)(=O)=O)c1,inactive,inactive,–
Cc1ncc(CO)c(C=O)c1O,inactive,inactive,–
CC(C)(C)NC[C@H](O)COc1cccc2c1CCCC2=O,inactive,inactive,–
CN1CCN(c2cc3c(cc2F)c(=O)c(C(=O)O)cn3-c2ccc(F)cc2)CC1,inactive,inactive,–
OC1C(O)C(O)C(O)C(O)C1O (stereo not given),inactive,inactive,–
C[N+]1(C)CCC(=C(c2ccccc2)c2ccccc2)CC1,inactive,inactive,–
Cc1cccc(C)c1NC(=O)c1ccccc1C(=O)O,inactive,inactive,–
CC[N+](C)(CC)CCOC(=O)C(O)(c1ccccc1)C1CCCCC1 (stereo not given),inactive,inactive,–
OCc1ccccn1,inactive,inactive,–
CN1CCN(c2c(F)cc3c(=O)c(C(=O)O)cn4c3c2SCC4)CC1,inactive,inactive,–
COC(=O)C(c1ccccc1Cl)N1CCc2sccc2C1 (stereo not given),inactive,inactive,–
O=C(CCCN1CC=C(n2c(=O)[nH]c3ccccc32)CC1)c1ccc(F)cc1,inactive,inactive,–
CCOC(=O)c1c(N)sc2c1CCN(Cc1ccccc1)C2,inactive,36.1 µM (active),–
N#CCC(=O)NN,inactive,inactive,–
CCCCNC(=O)NS(=O)(=O)c1ccc(N)cc1,inactive,inactive,–
CC(=O)Nc1ccc(CC(=O)O)cc1,inactive,inactive,–
CC1CCc2c(N3CCC(O)CC3)c(F)cc3c(=O)c(C(=O)O)cn1c23 (stereo not given),inactive,inactive,–
CN(C)CCC[C@@]1(c2ccc(F)cc2)OCc2cc(C#N)ccc21,inactive,inactive,–
O=C(Nc1cccc(C2=NCCN2)c1)Nc1cccc(C2=NCCN2)c1,inactive,inactive,–
Oc1ccccc1C=NCc1ccccc1,inactive,inactive,–
CC(C)CCCC(C)N (stereo not given),inactive,inactive,–
COc1ccc(CCN(C)CCCN2CCc3cc(OC)c(OC)cc3CC2=O)cc1OC,inactive,inactive,–
O=S(c1cc(Cl)cc(Cl)c1O)c1cc(Cl)cc(Cl)c1O,inactive,inactive,–
CC(=O)Nc1ccc(OC(=O)c2ccccc2OC(C)=O)cc1,inactive,32.2 µM (active),–
CCN(CC)CCNC(=O)COc1ccc(OC)cc1,inactive,inactive,–
CC(=O)NC(=O)c1ccccc1O,inactive,inactive,–

Structure (SMILES),Potency [1],Potency [2],Potency [3]
CC(C)Cc1ccc(CC(=O)O)cc1,inactive,inactive,–
COc1ccc2c(c1)c1c3n2CCN(C)C3=NCC1,inactive,inactive,–
CCCCCCCCNC(C)C(O)c1ccc(SC(C)C)cc1 (stereo not given),14.4 µM (active),22.8 µM (active),–
CN(C)CCOC(c1ccc(Cl)cc1)c1ccccn1 (stereo not given),inactive,inactive,–
CC(=O)O[C@H]1C[C@@H]2CC[C@@H]3[C@H](CC[C@@]4(C)[C@H]3C[C@H]([N+]3(C)CCCCC3)[C@@H]4OC(C)=O)[C@@]2(C)C[C@@H]1N1CCCCC1,inactive,inactive,–
NC1CCN(c2nc3c(cc2F)c(=O)c(C(=O)O)cn3-c2ccc(F)cc2F)C1 (stereo not given),inactive,inactive,–
FC1(F)C(F)(F)C(F)(F)C2(F)C(F)(F)C(F)(F)C(F)(F)C(F)(F)C2(F)C1(F)F (stereo not given),inactive,inactive,–
N=C(N)N1CCc2ccccc2C1,inactive,inactive,–
CN(C)CCN1C(=O)c2ccccc2N(C)c2ccccc21,inactive,inactive,–
CC(=O)Oc1ccc(C)cc1,inactive,inactive,–
CCOCCn1c(N2CCCN(C)CC2)nc2ccccc21,inactive,inactive,–
Cc1cccc(C)c1NC(=O)CN1CCCCCC1,inactive,inactive,–
CC(=O)N[C@@H](CCC(=O)O)C(=O)O,inactive,inactive,–
Cc1nc(-c2ccc(Cl)cc2)oc1COC(C)(C)C(=O)O,inactive,inactive,–
O=C(c1ccc(F)cc1)C1CCN(CCn2c(=S)[nH]c3ccccc3c2=O)CC1,inactive,inactive,inactive
C#C[C@]1(O)CC[C@H]2[C@@H]3CCC4=CC(=O)CC[C@@H]4[C@H]3CC[C@@]21CC,inactive,20.3 µM (active),inactive
CCC(CC)(CC(=O)Nc1cccc(/C=C/c2nc(C3CCC3)cs2)c1)C(=O)O,inactive,inactive,inactive
O=C(O)P(=O)(O)O,inactive,inactive,inactive
O=C(O)C(Cc1cc(I)c(O)c(I)c1)c1ccccc1 (stereo not given),inactive,inactive,inactive
CC(=O)OC[C@H]1O[C@@H](n2ncc(=O)[nH]c2=O)[C@H](OC(C)=O)[C@@H]1OC(C)=O,inactive,inactive,9.99 µM (active)
O=C1C(CCS(=O)c2ccccc2)C(=O)N(c2ccccc2)N1c1ccccc1 (stereo not given),inactive,inactive,inactive
CCCCc1cc2ccccc2c(OCCN(C)C)n1,inactive,inactive,inactive
C[C@@H](O)[C@H]1C(=O)N2C(C(=O)O)=C(S[C@@H]3CN[C@H](CNS(N)(=O)=O)C3)[C@H](C)[C@H]12,inactive,inactive,inactive
CN1CCN(C2=Nc3cc(F)ccc3Cc3ccccc32)CC1,inactive,inactive,inactive
CCOc1ccccc1OCCN[C@H](C)Cc1ccc(OC)c(S(N)(=O)=O)c1,inactive,inactive,inactive
Nc1ccc(C(=O)NCC(=O)O)cc1,inactive,inactive,–
